Shown is part of a subset that was picked to be rich in the strongest signals.

Assay in all cases: glycan array binding signal (z-score within array); higher = stronger binding
Common to all, as to conditions: glycan notation: IUPAC condensed, linker removed

For test [1], the target named is Fuc(a1-2)Gal(b1-3)GalNAc(b1-3)Gal(a1-4)Gal(b1-4)Glc. Summed up: (§1)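 Glycan array data came from 3228 arrays in the Consortium for Functional Glycomics database, and only arrays with an available protein sequence were kept. Glycan names were put into IUPAC-condensed notation, and columns mapping to the same glycan were averaged. The binding signal is a within-array Z-score, averaged across arrays of one protein sequence run at different concentrations or buffers and across linkers. A negative Z-score can be read as non-binding.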

Another test concerns the target Fuc(a1-2)Gal(b1-4)Glc6S. Summed up:
as §1

The target of test [2] is Fuc(a1-2)Gal(b1-4)[Fuc(a1-3)]GlcNAc(b1-3)Gal(b1-4)[Fuc(a1-3)]GlcNAc(b1-3)Gal(b1-4)[Fuc(a1-3)]GlcNAc. Summed up:
as §1

The next test deals with Fuc(a1-2)Gal6S(b1-4)Glc. Summed up:
as §1

The target of test [3] is Fuc(a1-2)[Gal(a1-3)]Gal(b1-3)GlcNAc. Summed up:
as §1

Test [4] addresses Fuc(a1-2)[Gal(a1-3)]Gal(b1-4)Glc. Put shortly:
as §1

Test [5] deals with Fuc(a1-2)[Gal(a1-3)]Gal(b1-4)GlcNAc. Put shortly: as §1
The target in test [6] is Fuc(a1-2)[GalNAc(a1-3)]Gal(b1-4)Glc. Summed up: as §1
The target in test [7] is Fuc(a1-2)[GalNAc(b1-3)]Gal. Summed up:
as §1

The target of test [8] is Fuc(a1-3)[Gal(b1-4)]GlcNAc6S. Summed up:
as §1

A further test has as its target Gal(a1-3)Gal(b1-4)GlcNAc. Summed up: as §1
Another test concerns the target Gal(b1-2)Gal. Summed up: as §1
Test [9] has as its target Gal(b1-3)GalNAc(b1-4)Gal(b1-4)Glc. Summed up: as §1
For test [10], the target named is Gal(b1-3)[Fuc(a1-4)]GlcNAc. Summed up:
as §1

Test [11] addresses Gal(b1-3)[Fuc(a1-4)]GlcNAc(b1-3)Gal(b1-4)GlcNAc. Summed up:
as §1

In test [12] the target is Gal(b1-4)GlcNAc(b1-3)Gal(b1-4)Glc. Put shortly:
as §1

The target in test [13] is Gal3S(b1-3)[Fuc(a1-4)]GlcNAc. Summed up: as §1
For the next test, the target named is Gal3S(b1-4)Glc. Summed up:
as §1

Another test addresses Gal4S(b1-4)GlcNAc. Summed up: as §1
Test [14] deals with GalNAc(b1-3)Gal(a1-4)Gal(b1-4)GlcNAc. Put shortly:
as §1

A further test deals with GlcA(b1-3)Gal. Summed up: as §1
Another test addresses GlcNAc(b1-3)Gal. Put shortly: as §1
Test [15] has as its target GlcNAc(b1-4)Gal(b1-4)GlcNAc. Put shortly:
as §1

The target in a further test is GlcNAc(b1-4)GlcNAc. Summed up:
as §1

Test [16] deals with Neu5Ac(a2-3)Gal(b1-3)GlcNAc(b1-3)Gal(b1-3)GlcNAc. Put shortly: as §1
Test [17] concerns the target Neu5Ac(a2-3)Gal(b1-4)GlcNAc(b1-6)[Gal(b1-3)]GalNAc. Summed up: as §1
Test [18] concerns the target Neu5Ac(a2-6)Gal(b1-4)GlcNAc(b1-2)Man(a1-3)[GlcNAc(b1-2)Man(a1-6)]Man(b1-4)GlcNAc(b1-4)GlcNAc. Put shortly: as §1
The target in test [19] is Neu5Ac(a2-6)Gal(b1-4)GlcNAc(b1-2)Man(a1-6)[GlcNAc(b1-2)Man(a1-3)]Man(b1-4)GlcNAc(b1-4)GlcNAc. Summed up:
as §1

Test [20] addresses Neu5Ac(a2-6)Gal(b1-4)GlcNAc(b1-3)Gal(b1-4)[Fuc(a1-3)]GlcNAc(b1-3)Gal(b1-4)[Fuc(a1-3)]GlcNAc. Put shortly:
as §1

In test [21] the target is Neu5Gc(b2-6)Gal(b1-4)GlcNAc. Summed up: as §1
For test [22], the target named is Fuc(a1-3)[Gal(b1-4)]GlcNAc. Put shortly: as §1
Another test deals with Gal(a1-2)Gal. Put shortly:
as §1

Another test has as its target Gal(a1-3)Gal(b1-3)GlcNAc. Summed up:
as §1

The next test addresses Gal(a1-3)Gal(b1-4)Glc. Summed up:
as §1

Test [23] deals with Gal(b1-3)[Neu5Ac(a2-6)]GalNAc. Put shortly:
as §1

Test [24] deals with GlcNAc(b1-3)Gal(b1-3)GalNAc. Summed up: as §1
Test [25] addresses GlcNAc(b1-4)GlcNAc(b1-4)GlcNAc. Put shortly:
as §1

Test [26] has as its target GlcNAc(b1-6)Gal(b1-4)GlcNAc. Summed up: as §1
Another test addresses Kdn(a2-3)Gal(b1-4)GlcNAc. Put shortly:
as §1

The target in test [27] is Man(a1-2)Man(a1-3)[Man(a1-2)Man(a1-6)]Man(a1-6)[Man(a1-2)Man(a1-2)Man(a1-3)]Man(b1-4)GlcNAc(b1-4)GlcNAc. Put shortly: as §1
Test [28] concerns the target Man(a1-3)[Man(a1-6)]Man(a1-6)[Man(a1-3)]Man(b1-4)GlcNAc(b1-4)GlcNAc. Put shortly: as §1
Test [29] addresses Neu5Ac(a2-3)Gal(b1-3)[Neu5Ac(a2-3)Gal(b1-4)]GlcNAc. Summed up: as §1
The target of test [30] is Neu5Ac(a2-3)Gal(b1-4)[Fuc(a1-3)]GlcNAc(b1-3)Gal. Put shortly: as §1
The target of test [31] is Neu5Ac(a2-8)Neu5Ac(a2-3)[GalNAc(b1-4)]Gal(b1-4)Glc. Summed up: as §1
Test [32] concerns the target Neu5Ac(a2-8)Neu5Ac(a2-8)Neu5Ac(a2-3)[GalNAc(b1-4)]Gal(b1-4)Glc. Put shortly: as §1

B1: Gal 8 (Homo sapiens), O00214 (protein)
chain: MMLSLNNLQNIIYNPVIPFVGTIPDQLDPGTLIVIRGHVPSDADRFQVDLQNGSSMKPRADVAFHFNPRFKRAGCIVCNTLINEKWGREEITYDTPFKREKSFEIVIMVKDKFQVAVNGKHTLLYGHRIGPEKIDTLGIYGKVNIHSIGFSFSSDLQSTQASSLELTEISRENVPKSGTPQLPSNRGGDISKIAPRTVYTKSKDSTVNHTLTCTKIPPMNYVSKRLPFAARLNTPMGPGRTVVVKGEVNANAKSFNVDLLAGKSKDIALHLNPRLNIKAFVRNSFLQESWGEEERNITSFPFSPGMYFEMIIYCDVREFKVAVNGVHSLEYKHRFKELSSIDTLEINGDIHLLEVRSW
Take B1: the “glycan array binding signal (z-score)” value in test [1] is -0.141; with Fuc(a1-2)Gal(b1-4)Glc6S, 0.286; in test [2], -0.386; with Fuc(a1-2)Gal6S(b1-4)Glc, -0.427; in [3], 3.58; in [4] it was 5.02. Besides, the “glycan array binding signal (z-score)” value is 4.8 in [5]; 4.22 in test [6]; 0.118 in test [7]; -0.432 in test [8]; 0.236 with Gal(a1-3)Gal(b1-4)GlcNAc; -0.401 with Gal(b1-2)Gal. Besides, the “glycan array binding signal (z-score)” value in [9] is 0.32; in test [10] it was -0.413; in [11], 0.294; in test [12] it was 2.43; in test [13], -0.42; with Gal3S(b1-4)Glc it was 0.286. Besides, the “glycan array binding signal (z-score)” value with Gal4S(b1-4)GlcNAc is -0.395; in test [14], 0.145; with GlcA(b1-3)Gal, -0.451; with GlcNAc(b1-3)Gal it was -0.434; in test [15], -0.425; in the test with GlcNAc(b1-4)GlcNAc it was -0.449. For the same molecule, the “glycan array binding signal (z-score)” value in [16] was 0.949; in test [17] it was 0.196; in test [18] it was -0.45; in test [19] it was -0.442; in test [20], -0.365; in test [21], -0.452.

B2: DEC205 (Homo sapiens), O60449 (protein)
chain: MRTGWATPRRPAGLLMLLFWFFDLAEPSGRAANDPFTIVHGNTGKCIKPVYGWIVADDCDETEDKLWKWVSQHRLFHLHSQKCLGLDITKSVNELRMFSCDSSAMLWWKCEHHSLYGAARYRLALKDGHGTAISNASDVWKKGGSEESLCDQPYHEIYTRDGNSYGRPCEFPFLIDGTWHHDCILDEDHSGPWCATTLNYEYDRKWGICLKPENGCEDNWEKNEQFGSCYQFNTQTALSWKEAYVSCQNQGADLLSINSAAELTYLKEKEGIAKIFWIGLNQLYSARGWEWSDHKPLNFLNWDPDRPSAPTIGGSSCARMDAESGLWQSFSCEAQLPYVCRKPLNNTVELTDVWTYSDTRCDAGWLPNNGFCYLLVNESNSWDKAHAKCKAFSSDLISIHSLADVEVVVTKLHNEDIKEEVWIGLKNINIPTLFQWSDGTEVTLTYWDENEPNVPYNKTPNCVSYLGELGQWKVQSCEEKLKYVCKRKGEKLNDASSDKMCPPDEGWKRHGETCYKIYEDEVPFGTNCNLTITSRFEQEYLNDLMKKYDKSLRKYFWTGLRDVDSCGEYNWATVGGRRRAVTFSNWNFLEPASPGGCVAMSTGKSVGKWEVKDCRSFKALSICKKMSGPLGPEEASPKPDDPCPEGWQSFPASLSCYKVFHAERIVRKRNWEEAERFCQALGAHLSSFSHVDEIKEFLHFLTDQFSGQHWLWIGLNKRSPDLQGSWQWSDRTPVSTIIMPNEFQQDYDIRDCAAVKVFHRPWRRGWHFYDDREFIYLRPFACDTKLEWVCQIPKGRTPKTPDWYNPDRAGIHGPPLIIEGSEYWFVADLHLNYEEAVLYCASNHSFLATITSFVGLKAIKNKIANISGDGQKWWIRISEWPIDDHFTYSRYPWHRFPVTFGEECLYMSAKTWLIDLGKPTDCSTKLPFICEKYNVSSLEKYSPDSAAKVQCSEQWIPFQNKCFLKIKPVSLTFSQASDTCHSYGGTLPSVLSQIEQDFITSLLPDMEATLWIGLRWTAYEKINKWTDNRELTYSNFHPLLVSGRLRIPENFFEEESRYHCALILNLQKSPFTGTWNFTSCSERHFVSLCQKYSEVKSRQTLQNASETVKYLNNLYKIIPKTLTWHSAKRECLKSNMQLVSITDPYQQAFLSVQALLHNSSLWIGLFSQDDELNFGWSDGKRLHFSRWAETNGQLEDCVVLDTDGFWKTVDCNDNQPGAICYYSGNETEKEVKPVDSVKCPSPVLNTPWIPFQNCCYNFIITKNRHMATTQDEVHTKCQKLNPKSHILSIRDEKENNFVLEQLLYFNYMASWVMLGITYRNNSLMWFDKTPLSYTHWRAGRPTIKNEKFLAGLSTDGFWDIQTFKVIEEAVYFHQHSILACKIEMVDYKEEHNTTLPQFMPYEDGIYSVIQKKVTWYEALNMCSQSGGHLASVHNQNGQLFLEDIVKRDGFPLWVGLSSHDGSESSFEWSDGSTFDYIPWKGQTSPGNCVLLDPKGTWKHEKCNSVKDGAICYKPTKSKKLSRLTYSSRCPAAKENGSRWIQYKGHCYKSDQALHSFSEAKKLCSKHDHSATIVSIKDEDENKFVSRLMRENNNITMRVWLGLSQHSVDQSWSWLDGSEVTFVKWENKSKSGVGRCSMLIASNETWKKVECEHGFGRVVCKVPLGPDYTAIAIIVATLSILVLMGGLIWFLFQRHRLHLAGFSSVRYAQGVNEDEIMLPSFHD
As to B2, the “glycan array binding signal (z-score)” value in test [1] was -0.222; in test [2], 1.97; in test [22], -0.335; with Gal(a1-2)Gal, -0.046; in the test with Gal(a1-3)Gal(b1-3)GlcNAc, -0.064; in the test with Gal(a1-3)Gal(b1-4)Glc, 1.66. Moreover, the “glycan array binding signal (z-score)” value in test [23] was -0.279; in test [24], -0.229; in test [25], 3.79; in test [26], -0.071; with Kdn(a2-3)Gal(b1-4)GlcNAc, 1.75; in test [27] it was 0.357. The “glycan array binding signal (z-score)” value in [28] was -0.154; in test [29], -0.395; in test [30], -0.262; in test [31], 0.013; in test [32], -0.243.

(Values after the supplement of paper PMC8728848.)
